How the values were obtained:
Assay in all cases: PBM binding z-score (relative to random genomic background probes); higher = stronger binding; sequences stand for … in GC…GCGATTGACAGCGTAGAATGAAGG
[1] = test system: PPARg:RXRa DBDmut IVT, anti-RXR (DBD mutation: RXRa K156A/R161A, NR concentration 270 nM, RXRa partner concentration 90 nM)
Method in brief: (§1)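 Custom Agilent 4×180K protein-binding microarrays carried double-stranded probes. Their 34-nt variable regions held direct-repeat seeds, single-nucleotide variants, half-site ablations and random human genomic background sequences. Arrays were incubated 1 h with ligand-free nuclear receptor dimers in PBS pH 7.4, 2% milk, 0.02% Triton X-100, 1 mM DTT, 0.2 mg/mL BSA and 0.4 mg/ml salmon testes DNA. Antibodies against each partner (one per run) detected binding, and scanned fluorescence was regression-normalized. Binding z-scores use random background probes as reference.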

[2] = test system: PPARg:RXRa IVT, anti-PPARg (NR concentration 270 nM, RXRa partner concentration 90 nM)
Method in brief: as §1

[3] = test system: PPARg DBDmut:RXRa IVT, anti-PPARg (DBD mutation: PPARg1 K132A/R137A, NR concentration 270 nM, RXRa partner concentration 90 nM)
Method in brief: as §1

[4] = test system: PPARg DBDmut IVT, anti-PPARg (DBD mutation: PPARg1 K132A/R137A, NR concentration 270 nM)
Method in brief: as §1

[5] = test system: PPARg homodimer (NR concentration 180 nM)
Method in brief: as §1

[6] = test system: PXR:RXRa (NR concentration 270 nM, RXRa partner concentration 90 nM)
Method in brief: as §1

[7] = test system: PXR homodimer (NR concentration 270 nM)
Method in brief: as §1

[8] = test system: RARa:RXR (NR concentration 270 nM, RXRa partner concentration 90 nM)
Method in brief: as §1

[9] = test system: RARa homodimer (NR concentration 270 nM)
Method in brief: as §1

[10] = test system: RARb:RXRa (NR concentration 270 nM, RXRa partner concentration 90 nM)
Method in brief: as §1

[11] = test system: RARb homodimer (NR concentration 270 nM)
Method in brief: as §1

[12] = test system: RARg:RXRa (NR concentration 270 nM, RXRa partner concentration 90 nM)
Method in brief: as §1

[13] = test system: RARg homodimer (NR concentration 270 nM)
Method in brief: as §1

[14] = test system: RXRa DBDmut IVT, anti-RXR (DBD mutation: RXRa K156A/R161A, NR concentration 90 nM)
Method in brief: as §1

[15] = test system: RXRa homodimer (NR concentration 180 nM)
Method in brief: as §1

[16] = test system: THRa:RXRa (NR concentration 90 nM, RXRa partner concentration 90 nM)
Method in brief: as §1

[17] = test system: THRa homodimer (NR concentration 90 nM)
Method in brief: as §1

[18] = test system: VDR homodimer (NR concentration 270 nM)
Method in brief: as §1

| Sequence | PBM binding z-score [1] | PBM binding z-score [2] | PBM binding z-score [3] | PBM binding z-score [4] | PBM binding z-score [5] | PBM binding z-score [6] | PBM binding z-score [7] | PBM binding z-score [8] | PBM binding z-score [9] | PBM binding z-score [10] | PBM binding z-score [11] | PBM binding z-score [12] | PBM binding z-score [13] | PBM binding z-score [14] | PBM binding z-score [15] | PBM binding z-score [16] | PBM binding z-score [17] | PBM binding z-score [18] |
| --- | --- | --- | --- | --- | --- | --- | --- | --- | --- | --- | --- | --- | --- | --- | --- | --- | --- | --- |
| CGAACTAGGTCAGTACAGGACAGTGAAGGATGAT | 7.48 | 7.01 | 0.814 | 0.573 | 1.07 | 0.911 | -0.456 | 0.671 | 0.153 | 3.04 | 2.51 | 2.64 | 3.79 | 0.399 | 1.3 | 3.38 | 0.28 | 0.105 |
| CCTCTGAGGACAACAGGAGGTCAGAGCTGCCAGA | 0.791 | 0.943 | -0.185 | -0.809 | 1.58 | 1.87 | 0.497 | 2.39 | 0.218 | 2.9 | 3.48 | 3.66 | 3.51 | 1.29 | 1.78 | 3.92 | 3.02 | 1.69 |
| GGAACGAGGGCAAAGTTGATAGCTTCTGTCGACG | 4.1 | 4.11 | 0.574 | 0.0846 | 0.712 | 0.96 | 0.104 | 1.34 | -0.449 | 2.14 | 1.06 | 1.82 | 1.32 | 2.55 | 1.72 | 1.13 | -0.251 | 1.22 |
| CCAGACCGGTGAGAAGGTAACTCAGCCTCGATTA | -0.324 | -0.727 | -1.57 | -1.1 | 0.768 | -0.393 | -0.18 | -0.155 | 0.901 | -0.00175 | 0.199 | 0.0096 | 0.0397 | -0.539 | -0.308 | -0.0126 | -0.0326 | 0.281 |
| ACAGACAGGTGAGTGAAGGTAACTCATCTGGACG | 0.0887 | 0.393 | 0.131 | -0.119 | -1.01 | -0.3 | -0.565 | 0.0538 | -0.677 | 0.49 | -0.00809 | 0.205 | 0.564 | -0.622 | 0.146 | 1.57 | -0.651 | -0.803 |
| TAGTCTAGGTCATGCGGGCCAGTATAGTGTCGGC | 5.79 | 6.05 | 2.08 | 2.16 | 1.27 | 1.58 | 0.355 | 2.07 | 0.351 | 3.85 | 3.13 | 3.77 | 4.69 | 0.748 | 3.08 | 3.29 | 1.67 | 0.86 |
| CGTCCAAGGTCAGAGAGGTCAGAGAATGCCGAGT | 2.84 | 3.53 | 0.0352 | -0.116 | 4.06 | 6.31 | 11.8 | 5.66 | 1.75 | 5.18 | 5.37 | 6.29 | 7.09 | 3.52 | 6.16 | 4.53 | 2.72 | 5.54 |
| CCTATTAGTTGGCCATAAGGGCAACCGAAGCTCG | 0.405 | 0.608 | 0.65 | -0.464 | 0.599 | 0.101 | 0.238 | 0.307 | 0.354 | 1.11 | 1.46 | 0.564 | 0.624 | 0.223 | 0.155 | 1.3 | 0.895 | 0.172 |
| GCTAGTTGGTCAGTAAAAGGTCGCACACCGGTCG | 0.512 | 1.32 | -0.491 | -0.677 | 1.76 | 2.07 | -0.218 | 2.6 | 0.227 | 2.34 | 2.98 | 2.68 | 1.8 | 0.145 | 1.95 | 1.61 | 0.192 | 0.447 |
| TCAGACAGGTGAATGTAACTCAGGTACGCAGTCG | 2.43 | 0.904 | -0.264 | -0.0774 | 0.0893 | 0.012 | -0.109 | 0.0859 | -0.00412 | 0.652 | 0.305 | 0.399 | 0.476 | 1.01 | 0.802 | 0.274 | 0.15 | 0.463 |
| ACTAGCAGGCCGAGTTTGGGTCACTCAAACAAAG | -0.462 | 0.793 | -0.125 | -0.727 | -0.382 | 0.617 | -0.458 | 1.21 | -1.01 | 1.29 | 1.65 | 1.04 | 0.63 | -0.134 | 0.562 | 2.17 | 0.853 | 0.396 |
| GGAACGCGGGCAAAGTTGATAGCATCTGTCGACG | 0.331 | 0.502 | -0.831 | -0.512 | -0.0903 | -0.43 | -0.509 | 0.0758 | -0.689 | 0.414 | -0.251 | 0.143 | 0.259 | 0.0126 | 0.126 | -0.6 | -1.04 | -0.471 |
| CCTTACGGGTCAAGGTTATTGCACGGGTGGTACG | 2 | 3.61 | -0.367 | -0.115 | 2.22 | 3.62 | 0.512 | 4.2 | 0.978 | 4.12 | 3.5 | 4.83 | 4.5 | 0.197 | 5.06 | 3.04 | 0.977 | 1.95 |
| ATAATGAGGTTATACGTAGATCAGGGAAGAAAGT | 4.24 | 2.58 | 2.03 | 2.05 | 0.998 | 1.7 | 0.97 | 2.12 | 1.63 | 1.75 | 1.21 | 2.19 | 1.72 | 2.1 | 2.56 | 2.46 | 0.968 | 1.16 |
| ACAGACAGGTGAGTGAAGGTAACTAAGCTGGACG | 0.098 | 0.719 | -0.328 | -0.677 | -0.864 | -0.279 | -0.0557 | 0.0664 | 0.112 | 0.425 | 0.0814 | 0.264 | 0.483 | -0.523 | 0.122 | 1.38 | -0.413 | -0.429 |
| CGTCCAAGGTCAGAGAGGTCAGTGGATGCCGAGT | 2.81 | 3.74 | 0.146 | 0.0263 | 3.71 | 6.17 | 11.7 | 5.33 | 0.8 | 5.38 | 5.54 | 6.26 | 7.05 | 3.42 | 5.46 | 4.29 | 3.05 | 5.52 |
| GCGACTGGGGCATCAGCAGGTTACCTTAACTTAA | 3.64 | 3.03 | -1.1 | -0.949 | 0.152 | 0.367 | -0.375 | 0.558 | -0.549 | 0.828 | 0.872 | 0.268 | 0.175 | 0.145 | 0.259 | 1.8 | 2.05 | -0.071 |

From the supplement of paper PMC6555819
